# Measured values from PubChem BioAssay.
# Values joined by “and” are separate entries in the source; they are usually repeats but may differ in a detail not shown here. Equal values may be shown once. Active and inactive are the calls of the source. Unless noted, no stated cut-off is given here; in the data, active means parasite load remaining mostly below about 12% (no sharp cut-off); inactive means mostly above about 10%.
# Tests used:
# [1] = liver-stage malaria parasite growth inhibition, primary screen, cell-based, HepG2, luciferase luminescence, HepG2 viability (AID 624349);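 further: 100% = mean of DMSO negative control wells on the same plate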; conditions: P. berghei liver stage in HepG2, luciferase luminescence, concentration not given here; parasite load remaining: stronger effect = lower value; viability: measured here: HepG2 viability without parasites
# [2] = test system: Hepatitis C virus NS3 helicase; test: HCV NS3 helicase inhibitors, primary screen, biochemical, fluorescence polarization, LOPAC1280 library (AID 687035; in the data active means inhibition above about 37%); conditions: Purified HCV NS3 helicase, Cy5-dT15 ssDNA binding fluorescence polarization; stronger effect = higher value; concentration not given here
# [3] = Cy5 fluorescence quenching or enhancement artefacts, artefact control for HCV NS3 helicase inhibitor project, biochemical, LOPAC1280 (AID 687037; call rule not given here); conditions: Cy5-DNA-NS3h complex fluorescence interference counterscreen
# [4] = stimulators of nuclear beta-catenin in C2C12, primary screen, imaging, WNT3A-conditioned medium, mouse C2C12, NPC library (AID 1117326; in the data active means nuclear beta-catenin stimulation mostly above about 4.2%, no sharp cut-off; inactive means mostly below about 10%); conditions: stronger effect = higher value
# [5] = stimulators of insulin release from INS-1E, primary screen, cell-based, 5 mM glucose, NPC library (AID 1117329;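 active means compound raises insulin release from rat beta cells at 5 mM glucose, no numeric limit stated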); conditions: rat INS-1E insulin secretion, at 10 µM, stronger effect = higher value
# [6] = growth inhibition of GSK3B-pretreated HCT116 cells – cell-based, CellTiter-Glo, 0.2 to 20 µM (AID 1117336;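 active means compounds lowering colon cancer cell viability after pretreatment blocking the GSK3B kinase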); conditions: HCT116 viability after GSK3B inhibitor, at 20 µM, stronger effect = higher value
# [7] = inhibition of endothelial tube formation, primary screen, imaging, VEGF stimulated, CD31 staining, tube area, NPC library (AID 1117340;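 active means compound that reduces growth-factor-driven endothelial tube area in a mixed cell culture, no cutoff stated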); conditions: VEGF-stimulated ADSC/ECFC co-culture, at 10 µM, stronger effect = higher value
# [8] = glucagon-like peptide 1 release enhancers, primary assay, NCI-H716 cell line, NPC library (AID 1117341;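 active means compound raises GLP1 secretion from the human gut endocrine cells, with no numeric limit stated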); conditions: NCI-H716 cells, at 10 µM, stronger effect = higher value
# [9] = HCT116 colon cancer cell growth inhibition, primary screen, CellTiter-Glo luminescence, NPC library (AID 1117342;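 active means compounds that lower survival of HCT116 colon cancer cells in the luminescence readout, no numeric limit stated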); conditions: at 20 µM (top of the series)
# [10] = CellTiter-Glo luminescent readout of SW480 viability loss, NPC library primary (AID 1117343;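 active means compounds that lower viability of the colon cancer cells in the luminescence readout, with no numeric limit stated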); conditions: CellTiter-Glo luminescence; at 20 µM (top of the series)
# [11] = decreased DLD-1 cellular survival, CellTiter-Glo luminescent readout, NPC compound collection, primary HTS (AID 1117346;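 active means compounds that lower survival of DLD-1 colon cancer cells in the luminescence readout, no cutoff given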); conditions: DLD-1 viability, CellTiter-Glo luminescence; at 20 µM (top of the series)
# [12] = target: 6-phosphogluconate dehydrogenase, decarboxylating (Homo sapiens) (UniProt P52209); test: 6PGD enzyme inhibitors, primary screen, biochemical, human, recombinant enzyme, NADPH absorbance (AID 1159550;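 active means at least 20% inhibition of 6-phosphogluconate dehydrogenase activity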); conditions: recombinant 6PGD, NADPH absorbance 341 nm; at 10 µM; stronger effect = higher value
# [13] = Cy5 fluorescence interference with SSB-bound oligo, artefact control for HCV NS3 helicase inhibitor project, biochemical, NIH Clinical Collection, E. coli SSB (AID 743268; call rule not given here)
# [14] = test system: Hepatitis C virus NS3 helicase; test: HCV NS3 helicase inhibitors, primary screen, biochemical, fluorescence polarization, NIH Clinical Collection (AID 743270; call rule not given here); conditions: NS3 helicase binding to Cy5-dT15 DNA, stronger effect = higher value, concentration not given here
# [15] = target: Single-stranded DNA-binding protein (Escherichia coli (strain K12)) (UniProt P0AGE0); test: E. coli SSB displacement from DNA, counter-screen for HCV NS3 helicase inhibitor project, biochemical, fluorescence polarization, NIH Clinical Collection (AID 743271; in the data active means inhibition above about 28%); conditions: stronger effect = higher value, concentration not given here
# [16] = fluorescence interference in NS3h assay format, artefact control for HCV NS3 helicase inhibitor project, biochemical, NIH Clinical Collection (AID 743272; call rule not given here;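 further: HCV NS3 helicase with a Cy5 labelled single stranded DNA probe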); conditions: fluorescence interference counterscreen, stronger effect = lower value
# Sequence of 6-phosphogluconate dehydrogenase, decarboxylating (Homo sapiens) (P52209 whole entry, looked up): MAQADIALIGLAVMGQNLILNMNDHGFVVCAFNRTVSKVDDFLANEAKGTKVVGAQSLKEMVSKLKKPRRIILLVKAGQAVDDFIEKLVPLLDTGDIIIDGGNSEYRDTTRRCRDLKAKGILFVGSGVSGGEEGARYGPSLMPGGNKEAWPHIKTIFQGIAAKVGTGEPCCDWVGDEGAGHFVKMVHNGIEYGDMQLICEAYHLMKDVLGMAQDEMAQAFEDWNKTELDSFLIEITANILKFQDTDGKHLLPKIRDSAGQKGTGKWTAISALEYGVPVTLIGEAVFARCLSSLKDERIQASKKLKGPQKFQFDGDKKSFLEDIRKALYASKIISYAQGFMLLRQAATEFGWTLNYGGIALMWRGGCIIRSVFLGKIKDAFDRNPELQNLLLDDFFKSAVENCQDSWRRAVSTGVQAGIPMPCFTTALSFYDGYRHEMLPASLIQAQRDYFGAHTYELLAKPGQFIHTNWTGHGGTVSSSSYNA
Structure (SMILES),parasite load remaining [1],viability [1],inhibition [2],fluorescence ratio (interference) [3],nuclear beta-catenin stimulation ([4]; at 10 µM),"nuclear beta-catenin stimulation ([4]; stimulation, at 2 µM) [%]",insulin secretion stimulation [5],viability decrease [6],tube area decrease [7],GLP1 secretion stimulation [8],inhibition of viability [9],viability decrease (inhibition) [10],viability decrease (inhibition) [11],inhibition [12],fluorescence ratio [13],inhibition [14],inhibition [15],fluorescence ratio [16]
CN(C)CCCN1c2ccccc2Sc2ccccc21,72.2% (inactive) and 44.2% (inactive) and 20.3% (inactive),85.1% and 62.8% and 90.9%,-9% (inactive),0.9 (inactive),2.1% (inactive),1.6,14.5% (inactive),-76.1% (inactive),12.3% (inactive),9.2% (inactive),39.3% (inactive),95.8% (active),14.3% (inactive),6.03% (inactive),,,,
NC(CO)C(=O)NNCc1ccc(O)c(O)c1O (stereo unspecified),,,1% (inactive),1 (inactive),13.1% (inactive),3.8,2.2% (inactive),55.6% (active),-12.6% (inactive),8.5% (inactive),84.4% (active),145% (active),103% (active),-10.3% (inactive),,,,
Oc1c(Cl)cc(Cl)c(Cl)c1Cc1c(O)c(Cl)cc(Cl)c1Cl,-3.37% (inactive) and -0.17% (inactive) and -0.05% (inactive),54.9% and 42.6% and 53.4%,,,15% (inactive),8.3,-3.4% (inactive),117% (active),108% (active),17.4% (inactive),124% (active),149% (active),101% (active),-10.3% (inactive),1.01 (inactive),15.9% (inactive),20.1% (inactive),0.92 (inactive)
CCCCC1C(=O)N(c2ccccc2)N(c2ccccc2)C1=O,85.8% (inactive) and 69.9% (inactive) and 33.4% (inactive),73% and 101% and 70.5%,-4% (inactive),1 (inactive),-2% (inactive),-0.9,-1.7% (inactive),-11.7% (inactive),0.7% (inactive),-3.3% (inactive),9.25% (inactive),13.6% (inactive),-12.9% (inactive),1.47% (inactive),,,,
